Experimental data taken from PubChem BioAssay.
Activity calls are given as the source filed them.

Key:
[1] = small molecules captured by biotinylated probe aFSTL3 – biochemical, small-molecule microarray, fluorescence 635/667, stem cell growth factor project, primary screen (AID 1064); settings: higher = more signal;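 further: measures binding of the biotinylated anti-FSTL3 antibody to printed compounds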
[2] = binders from COS7 lysate, DM2A8 probe, primary screen, torsin A project, cell lysate, small-molecule microarray, fluorescence 635/667 (AID 1065); settings: higher = more signal, COS7 lysate expressing mutant human TOR1A
[3] = small molecules captured by biotinylated probe aFGF2 – biochemical, small-molecule microarray, fluorescence 635/667, stem cell growth factor project, primary screen (AID 1067); settings: higher = more signal;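 further: measures binding of biotinylated aFGF2 protein to printed compounds on slides; z-score merges feature fluorescence and signal-to-noise across triplicate slides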
[4] = small molecules captured by biotinylated probe aFGF10 – biochemical, small-molecule microarray, fluorescence 635/667, stem cell growth factor project, primary screen (AID 1071); settings: higher = more signal;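 further: score merges 667 nm spot intensity and signal to noise from triplicate slides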
[5] = biological target: Neurogenic locus notch homolog protein 2 (Homo sapiens) (UniProt Q04721); test: small molecules binding Notch2 protein – biochemical, small-molecule microarray, 635 nm fluorescence, stem cell growth factors, primary screen (AID 1073); settings: higher = more signal
[6] = biological target: Pro-neuregulin-1, membrane-bound isoform (Homo sapiens) (UniProt Q02297); test: small molecules binding neuregulin-1 protein – biochemical, small-molecule microarray, fluorescence 635/667, psychiatric disease protein project, primary screen (AID 1075); settings: NRG1 binding, 635 nm fluorescence, higher = more signal;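 further: score combines 667 nm spot fluorescence with signal to noise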
[7] = test system: Neuregulin-1 EGF-like domain; test: small molecules binding NRG1 EGF domain – biochemical, small-molecule microarray, 635 nm fluorescence, primary screen (AID 1081); settings: higher = more signal;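 further: binding of the protein to compounds printed on small-molecule microarray slides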
[8] = FRG1 expression reporter modulators in myotubes – cell-based, C2C12 myotubes, firefly/Renilla luciferase, luminescence, FRG1 inhibition for FSHD, primary screen (AID 1084); settings: FRG1 promoter luciferase, higher = more signal, called active from +8 up or from −8 down
[9] = small molecules captured by biotinylated probe aFST – biochemical, small-molecule microarray, fluorescence 635/667, stem cell growth factor project, primary screen (AID 1086); settings: higher = more signal;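 further: score merges 667 nm fluorescence with signal-to-noise of each printed compound spot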
[10] = binders of probe aHhip on microarray, primary screen, stem cell growth factor project, biochemical, small-molecule microarray, fluorescence 635/667 (AID 1087); settings: higher = more signal;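 further: score merges spot fluorescence at 667nm with spot signal to noise ratio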

Chain of Pro-neuregulin-1, membrane-bound isoform (Homo sapiens) (Q02297 whole entry, looked up, the tested form may be a part, canonical isoform): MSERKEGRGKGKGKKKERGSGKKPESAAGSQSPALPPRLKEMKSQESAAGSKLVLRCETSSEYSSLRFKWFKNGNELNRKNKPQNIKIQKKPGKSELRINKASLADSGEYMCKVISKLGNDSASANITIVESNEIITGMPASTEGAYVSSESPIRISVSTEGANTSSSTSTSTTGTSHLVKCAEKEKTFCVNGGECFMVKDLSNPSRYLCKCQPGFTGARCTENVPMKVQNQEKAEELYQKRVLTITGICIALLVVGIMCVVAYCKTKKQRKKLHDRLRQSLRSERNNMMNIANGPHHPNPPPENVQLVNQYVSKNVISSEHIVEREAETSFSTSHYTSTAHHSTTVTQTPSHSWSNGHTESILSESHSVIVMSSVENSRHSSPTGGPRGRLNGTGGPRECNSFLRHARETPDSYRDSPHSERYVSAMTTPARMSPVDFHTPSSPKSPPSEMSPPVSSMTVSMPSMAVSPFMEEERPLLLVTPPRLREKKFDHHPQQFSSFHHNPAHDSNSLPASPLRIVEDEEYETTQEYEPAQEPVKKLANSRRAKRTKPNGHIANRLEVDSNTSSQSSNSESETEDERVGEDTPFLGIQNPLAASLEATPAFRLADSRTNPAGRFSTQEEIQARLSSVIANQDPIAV
Chain of Neurogenic locus notch homolog protein 2 (Homo sapiens) (Q04721 whole entry, looked up, canonical isoform): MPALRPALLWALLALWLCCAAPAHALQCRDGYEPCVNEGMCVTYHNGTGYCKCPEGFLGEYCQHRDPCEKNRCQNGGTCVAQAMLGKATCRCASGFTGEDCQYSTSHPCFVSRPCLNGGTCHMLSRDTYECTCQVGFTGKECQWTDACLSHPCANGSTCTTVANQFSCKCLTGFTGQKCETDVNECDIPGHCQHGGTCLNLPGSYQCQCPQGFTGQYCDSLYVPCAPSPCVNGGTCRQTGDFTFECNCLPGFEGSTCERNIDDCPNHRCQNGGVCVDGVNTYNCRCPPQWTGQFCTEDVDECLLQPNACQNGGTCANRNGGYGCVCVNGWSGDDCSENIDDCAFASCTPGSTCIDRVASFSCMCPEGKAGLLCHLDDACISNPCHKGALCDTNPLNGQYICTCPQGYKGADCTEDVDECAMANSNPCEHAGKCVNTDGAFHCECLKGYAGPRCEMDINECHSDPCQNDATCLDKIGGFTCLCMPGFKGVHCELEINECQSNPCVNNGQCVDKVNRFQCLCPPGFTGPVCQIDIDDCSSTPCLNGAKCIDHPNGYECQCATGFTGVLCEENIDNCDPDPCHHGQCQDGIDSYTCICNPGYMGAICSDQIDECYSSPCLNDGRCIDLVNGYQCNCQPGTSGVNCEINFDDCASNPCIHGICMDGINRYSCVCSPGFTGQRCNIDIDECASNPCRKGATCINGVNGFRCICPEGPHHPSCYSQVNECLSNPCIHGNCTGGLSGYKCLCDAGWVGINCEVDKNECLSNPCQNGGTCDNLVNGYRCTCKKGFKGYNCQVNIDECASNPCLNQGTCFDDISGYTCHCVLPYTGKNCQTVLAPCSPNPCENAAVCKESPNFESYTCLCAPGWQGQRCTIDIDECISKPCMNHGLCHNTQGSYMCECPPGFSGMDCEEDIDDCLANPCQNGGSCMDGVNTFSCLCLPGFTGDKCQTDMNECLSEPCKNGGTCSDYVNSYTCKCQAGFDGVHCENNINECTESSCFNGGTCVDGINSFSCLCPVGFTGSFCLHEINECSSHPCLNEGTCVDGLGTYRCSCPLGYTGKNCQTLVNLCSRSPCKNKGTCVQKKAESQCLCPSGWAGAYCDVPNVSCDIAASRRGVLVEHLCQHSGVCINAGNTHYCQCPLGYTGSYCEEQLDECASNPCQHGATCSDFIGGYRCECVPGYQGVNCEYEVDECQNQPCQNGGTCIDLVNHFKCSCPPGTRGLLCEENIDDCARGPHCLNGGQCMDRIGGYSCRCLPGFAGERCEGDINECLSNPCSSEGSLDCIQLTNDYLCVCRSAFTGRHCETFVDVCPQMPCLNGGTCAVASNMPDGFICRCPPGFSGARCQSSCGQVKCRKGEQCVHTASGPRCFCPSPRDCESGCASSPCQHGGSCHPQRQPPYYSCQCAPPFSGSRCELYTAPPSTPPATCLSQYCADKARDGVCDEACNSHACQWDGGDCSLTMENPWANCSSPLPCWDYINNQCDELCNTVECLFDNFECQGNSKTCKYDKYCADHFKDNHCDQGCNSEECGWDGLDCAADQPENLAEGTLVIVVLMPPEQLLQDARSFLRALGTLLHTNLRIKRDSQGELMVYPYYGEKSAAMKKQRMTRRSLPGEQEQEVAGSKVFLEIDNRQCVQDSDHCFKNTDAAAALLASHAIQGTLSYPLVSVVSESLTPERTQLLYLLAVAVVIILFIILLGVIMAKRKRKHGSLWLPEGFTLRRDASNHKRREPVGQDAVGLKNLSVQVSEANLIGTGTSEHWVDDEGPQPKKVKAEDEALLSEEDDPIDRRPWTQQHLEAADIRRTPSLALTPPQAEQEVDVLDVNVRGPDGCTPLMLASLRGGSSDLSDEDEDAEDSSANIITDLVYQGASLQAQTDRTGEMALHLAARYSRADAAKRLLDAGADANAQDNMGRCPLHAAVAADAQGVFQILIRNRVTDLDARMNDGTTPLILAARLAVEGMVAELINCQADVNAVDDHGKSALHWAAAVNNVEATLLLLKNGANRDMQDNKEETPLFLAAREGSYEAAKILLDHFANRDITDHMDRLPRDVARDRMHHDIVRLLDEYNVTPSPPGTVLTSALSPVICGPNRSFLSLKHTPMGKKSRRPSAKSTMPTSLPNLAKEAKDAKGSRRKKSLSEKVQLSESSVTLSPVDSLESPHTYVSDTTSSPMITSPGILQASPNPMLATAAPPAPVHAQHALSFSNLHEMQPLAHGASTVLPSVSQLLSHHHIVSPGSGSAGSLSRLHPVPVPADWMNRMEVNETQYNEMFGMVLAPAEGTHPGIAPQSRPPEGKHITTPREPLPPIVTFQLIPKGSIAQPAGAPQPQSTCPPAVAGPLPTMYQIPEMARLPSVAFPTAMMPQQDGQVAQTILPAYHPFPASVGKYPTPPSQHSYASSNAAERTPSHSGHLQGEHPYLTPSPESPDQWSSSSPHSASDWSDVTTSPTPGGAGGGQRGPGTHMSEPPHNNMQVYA

Compound	composite z-score [1]	composite z-score [2]	composite z-score [3]	composite z-score [4]	composite z-score [5]	composite z-score [6]	composite z-score [7]	z-score [8]	composite z-score [9]	composite z-score [10]
C=C(C)C1CCC(C(O)C2C=CC3C(=O)N(C)C(=O)C3N2Nc2cc(OC)c(OC)c(OC)c2)CC1 (stereo not given)	0.735	0.287	0.115	0.334	1.57	1.97	1.29	1.12 (inactive)	1.07	-0.0296
CN(C)CCCC[C@@H]1NC(=O)[C@@H]2C[C@H](C(=O)O)[C@H](c3cccc(OCCO)c3)N2C1=O	0.119	-0.326	-0.186	-0.392	-0.561	-0.579	-0.106	1.3 (inactive)	-0.124	-0.175
CCOC(=O)C=Cc1ccccc1O	-0.13	0.0396	-0.0156	0.205	0.578	-0.0345	0.614	0.911 (inactive)	0.245	-0.0003
CCOC(=O)C[C@H]1[C@H](OC(=O)c2cc3ccccc3oc2=O)[C@@H](NC(=O)c2ccc3ccccc3c2)c2cc(OCCCO)ccc2N1C(=O)Cc1ccc(OC)cc1	-0.59	-0.0976	-0.196	0.531	0.759	0.711	0.936	-0.0206 (inactive)	0.73	0.0505
COc1ccc(C(=O)Nc2cccc(CN3C(=O)[C@]4(O[C@H](CCn5cc([C@H](O)c6ccccc6)nn5)[C@@H]([Si](C)(C)c5ccc(OC)cc5)[C@@H]4C)c4ccccc43)c2)cc1	0.243	-0.505	-0.0709	0.266	-0.122	1.04	0.933	-0.454 (inactive)	0.0644	-0.0618
C=CCNC(=O)[C@@H]1[C@H]2C(=O)O[C@H](c3ccccc3)[C@H](c3ccccc3)N2[C@H](c2ccc(O)cc2)[C@@]12C(=O)N(C(=O)OCCOC)c1ccc(C#CCCO)cc12	-0.0125	0.376	-0.0222	0.82	0.258	1.05	1.35	0.354 (inactive)	0.256	0.0274
O=C1OCC=C[C@H]2OC34C=CCN(c5ccc6ccccc6c5)C(=O)[C@H]3N(CCCCCO)C(=O)[C@@H]4[C@@H]12 (stereo not given in full)	1.43	-0.964	-0.0407	-0.61	-0.994	2.26	1.39	-0.139 (inactive)	-0.356	-0.338
Cc1ccccc1C(O)C1C=CC2C(=O)NC(=O)C2N1Nc1ccc(Cl)cc1Cl (stereo not given)	0.51	0.328	0.0342	0.5	1.48	1.73	1.04	0.0623 (inactive)	0.504	-0.283
Cc1ccc(S[C@]2(C(=O)NCC(C)C)CC(=O)N(C3Cc4ccccc4C3)[C@@H]2c2ccc(CO)cc2I)cc1	0.757	-0.5	-0.0238	0.166	-1.01	0.123	-0.126	-1.83 (inactive)	0.962	0.513
CCOC(=O)C1=C[C@@H](C(C)(C)C)N(S(=O)(=O)c2ccc(C)cc2)[C@H]1c1cccc(Cl)c1	-0.308	0.314	0.0526	0.666	1.54	0.831	0.979	-2.24 (inactive)	0.799	-0.14
NCCCCCNC(=O)[C@@H]1C[C@@H]2C(=O)N3CCC[C@H]3C(=O)N2[C@@H]1c1ccc(O)cc1	1.19	0.0642	0.0232	0.42	0.714	0.976	1.1	0.0207 (inactive)	1	0.0053
CCOC(=O)C[C@H]1[C@H](OC(=O)c2ccccc2-c2ccccc2)[C@@H](NC(=O)c2ccc3ccccc3n2)c2cc(OCCCO)ccc2N1C(=O)c1ccccc1	-0.384	0.491	-0.0752	0.331	0.417	0.288	0.666	-0.764 (inactive)	0.377	0.0401
COCC(=C=CC[C@@H](O)c1ccc(OCCO)cc1)CCO	-0.394	1.19	-0.0861	0.115	-0.0206	1.45	0.745	1.67 (inactive)	0.17	-0.249
CCCCC(=O)N(CCN1CCOCC1)[C@@H]1CC(C(=O)NCCO)=C[C@H](Oc2c(I)cc(CO)cc2OC)[C@H]1O	-0.725	0.151	-0.146	0.511	0.555	0.171	0.384	0.912 (inactive)	0.0126	-0.549
C=CCNC(=O)[C@@H]1[C@H]2C(=O)O[C@H](c3ccccc3)[C@H](c3ccccc3)N2[C@H](c2ccc(O)cc2)[C@@]12C(=O)Nc1ccc(C#CCC(C(=O)OC)C(=O)OC)cc12	-0.174	0.198	-0.18	0.163	0.162	0.749	0.95	1.03 (inactive)	0.249	0.0623
COCCCNC(=O)[C@@]1(c2ccc([N+](=O)[O-])cc2)CC(=O)N(CC23CC4CC(CC(C4)C2)C3)[C@@H]1c1ccc(CO)cc1I	0.456	-0.243	-0.034	0.246	0.218	1.13	1.3	-2.2 (inactive)	0.15	-0.236
